# In ChEMBL document CHEMBL4513216, “Probing the Open Global Health Chemical Diversity Library for Multistage-Active Starting Points for Next-Generation Antimalarials” (ACS Infect Dis, 2020):
# Screen size: about 68,000 compounds; about 2,700 (4%) showed an effect of 50% or more. Only a selection was taken, and strong results are over-represented in it overall.
# Test system: Plasmodium berghei
# Assay: Screen against P. berghei liver stage (PbLuc), transformed with Luciferase, at 2uM
# Assay type: functional, HepG2
# Settings: tested at 2 uM
row,SMILES,INHIBITION [%]
1,CCCS(=O)(=O)N1C[C@@H]2C[C@H](C(=O)N3CCN(C)CC3)[C@H](C1)O2,72.68
2,COCC(C)(C#N)NC(=O)c1cn(-c2cccc(Cl)c2F)nn1 (centres undefined),-10.98
3,COc1ncc(C(=O)NCc2ccc(Br)cc2)cn1,18.8
4,Cc1cc2c(=O)n3c(nc2s1)CCN(C(=O)c1cn(C)nc1C)CC3,66.16
5,Cc1csc2c(N3CCNC(C(=O)Nc4ccc(F)cc4)C3)ncnc12 (centres undefined),-17.67
6,O=C(CCn1cccn1)NCCOc1cccc(Cl)c1,8.78
7,CCc1ccc(CNC(=O)CCNc2ncccn2)s1,-18.99
8,Cc1ccc(C)c(OC(C)C(=O)NCCNc2cccnc2)c1 (centres undefined),33.36
9,O=C(N1CCCC1)N1C[C@@H]2CCNC[C@@H]21,32.05
10,Cc1ccoc1C1=NNC(=CN2CCCC(Cn3cncn3)C2)O1 (centres undefined),3.9
11,COCCNc1c(C#N)c2c(c3nncn13)CN(C)CC2,18.59
12,CCS(=O)(=O)CCN1CCCC1c1noc(C2CC2)n1 (centres undefined),51.21
13,COCCN1CCC(Cc2cnc(-c3ccccc3C(=O)O)cn2)CC1,20.44
14,C[C@@H](NC(=O)c1cnccn1)c1c(-c2ccc(F)cc2)noc1C(=O)O,34.79
15,O=C(NCC1Cn2nnc(-c3ccncc3)c2CO1)c1ccsc1 (centres undefined),31.96
16,COCCN1CCC2(CC1)CC(CC(N)=O)c1ccc(F)cc12 (centres undefined),53.06
17,O=C(NCc1nnc2n1CCC2)c1ccc(Br)s1,22.39
18,CCO[C@@H]1CO[C@@]2(CCCN(C(=O)c3ccc(OC)c(F)c3)C2)C1,-8.46
19,Cc1cccc(CN2C[C@@H]3COC[C@]3(COCC(=O)N(C)C)C2)n1,27.52
20,Cc1cccc(N(CCC(N)=O)CC(=O)NC2CCCC2)c1,-22.8
21,COCc1nc2cc(NCc3ncc[nH]3)ccc2o1,12.94
22,CC(C)c1noc(CS(=O)(=O)CC(=O)NCCOc2ccccc2)n1,-38.35
23,Cc1nn(C)c(N2CCOCC2)c1CNCc1ccccc1CO,50.18
24,COCCNC(=O)[C@H]1C[C@@](CC(C)C)(C(=O)O)N(C)[C@H]1c1cccnc1,20.32
25,CC(C)CN1CCC(NC(C)c2ccccc2-n2cccn2)CC1 (centres undefined),12.11
26,Cc1cc(C(=O)N2CCc3nc(C4CCCCN4)ncc3C2)cs1 (centres undefined),12.8
27,CC(=O)N(Cc1noc(C)n1)C1CCN(CC(=O)N(C)C2CC2)C1 (centres undefined),-3.97

row,SMILES,INHIBITION [%]
1,CC(=O)N1CCC(c2nc3ccc(-c4ccnn4C)cn3n2)CC1,25.31
2,O=C(c1ccc2[nH]nnc2c1)N1CCC(Nc2cccnn2)CC1,-23.42
3,CC1c2ccc(F)cc2CCN1C(=O)c1[nH]c(=O)[nH]c(=O)c1N (centres undefined),-36.67
4,CCCNC(=O)C(C)Oc1ccccc1 (centres undefined),64.08
5,Cc1ccc([C@@H]2CN(C(=O)c3cc[nH]c3)C[C@H]2NC(=O)C2CC2)cc1,-12.67
6,NC(=O)c1cccc2nc([C@H]3CCN(Cc4ccccn4)C3)[nH]c12,50.72
7,CN1CC(=O)N(c2ccccc2)CC12CCN(CCO)C2 (centres undefined),65.73
8,CC(NC1CCCC1)c1ccccc1-n1cccn1 (centres undefined),21.28
9,CCc1ncc2c(n1)CN(c1nnc(C)c(C)c1C#N)CC2,23.43
10,CN(C(=O)c1ccc(C#N)cc1)c1nnc(C2CCOC2)s1 (centres undefined),-7.22
11,Cc1oncc1C(=O)N1CC[C@H]2[C@H](CO[C@@H]2CNS(C)(=O)=O)C1,11.37
12,O=C(C1CC1)N1CCC2(CCN(Cc3cccc(F)c3)CC2)CC1,27.05
13,COc1ccc(COCC(O)CNC(=O)c2ccc(C)c(F)c2)cc1 (centres undefined),-7.11
14,Cc1cccc(CN2C(=O)C[C@H]3[C@@H]2CCN3Cc2cccs2)n1,63.06
15,NC(=O)c1cc(C2CCCN(C(=O)CCc3ccccn3)C2)n[nH]1 (centres undefined),-0.71
16,O=C(C1CCCCC1)N1C[C@@H]2CCN(c3cnccn3)C[C@@H]2C1,50.17
17,CCn1ncc(CN2CCCC(n3c(=O)oc4ccccc43)C2)c1C (centres undefined),-3.96
18,O=C(c1ccn(-c2cccc(F)c2)n1)N1CCN(CC2CC2)CC1,-40.27
19,CN1CCNC(=O)C12CCN(Cc1ccco1)CC2,27.42
20,COc1cc(C)ccc1C(=O)N1CCC2(CCC(=O)N(C(C)C)C2)CC1,-4.62
21,CCOc1cccc(CNC(=O)c2cnn(CC)c2C(F)(F)F)c1,40.97
22,Cc1ccoc1C1=NNC(=CN2CCn3c(nnc3C(C)C)C2)O1,83.22
23,CCCC(=O)N1CCC(c2cc3cccnc3c(O)n2)CC1,4.48
24,CCOC(=O)CNC(=O)N1CCOC(CCc2ccccc2)C1 (centres undefined),-18.39
25,CO[C@@H]1CO[C@@]2(CCCN(C(=O)C3CC=CC3)C2)C1,-29.49
26,Cc1cc(C(=O)N2CCOC[C@H](Oc3cnccn3)C2)c(C(F)(F)F)o1,52.91
27,O=C(NCC1CC1)C1CCC2(CCN(C(=O)c3ccoc3)CC2)O1 (centres undefined),36.99
